Out of some 360,000 compounds screened, about 16,000 (4.4%) were called active. Inconclusive results (about 9%) are left out. Only a selection was taken, and actives are over-represented in it overall. Unmarked numbers belong to inactive results. The call rests on the fitted dose curve; in most records, active means well fitted inhibition curve with a large enough effect; inconclusive means small, poorly fitted or top-dose-only effect; inactive means no such curve, though single readings can be large or run the other way.
These compounds were tested against Bromodomain adjacent to zinc finger domain protein 2B (Homo sapiens) (UniProt Q9UIF8) (assay: qHTS Assay for Inhibitors of BAZ2B). Settings: AlphaScreen BAZ2B-H3K14Ac peptide displacement; series mostly up to 114 µM; activity change, negative = inhibition: at the top concentration.
Text: BAZ2B (bromodomain adjacent to zinc finger domain, 2B) belongs to a family of ubiquitously expressed bromodomain containing proteins, which biological function has not yet been elucidated. […] The interaction of BAZ2B with ISWI mediated by the BAZ1 motif has recently been described. […] The protocol is based on the AlphaScreen (PerkinElmer) displacement assay developed by NCGC [5], but uses the peptide ligand Biot-H3K14Ac, a high affinity binding partner for BAZ2B, in an AlphaScreen format. Although AlphaScreen has significant advantages with its utility in a variety of epigenetic target assays, the primary screening data provided in this deposition should be used with caution due to the prevalence of screening artifacts. The top compound concentration tested was 110uM in this assay, which increases number of actives and potential artifacts. An AlphaScreen counterscreen is highly recommended to be run against any putative actives to eliminate non-specific artifacts. Alternatively, one can use other AlphaScreen assays in PubChem to filter out promiscuous hits. Eberharter, A. et al. ACF1 improves the effectiveness of nucleosome mobilization by ISWI through PHD-histone contacts. The EMBO journal 23, 4029-4039. 2004. PMID: 15457208 [2] Jones, M.H. et al. A novel family of bromodomain genes. Genomics 63, 40-45. 2000. PMID: 10662543 [3] Yasgar, et al. Compound Management for Quantitative High-Throughput Screening. JALA. 2008 Apr;13(2):79-89. PMID: 18496600 [4] Inglese, et al. Quantitative high-throughput screening: a titration-based approach that efficiently identifies biological activities in large chemical libraries. Proc Natl Acad Sci. 1;103(31):11473-8. 2006. PMID: 16864780 [5] Quinn et al. A chemiluminescence-based method for identification of histone lysine methyltransferase inhibitors. Mol Biosyst 6(5): 782-8. 2010. PMID: 20567762 [6] Baell,Holloway. New substructure filters for removal of pan assay interference compounds (PAINS) from screening libraries and for their exclusion in bioassays. J Med Chem. 53(7):2719-40. 2010. PMID: 20131845 NIH Molecular Libraries Probe Production Network [MLPCN] NIH Chemical Genomics Center [NCGC] Structural Genomics Consortium (SGC) NIH Grant: 5U54 MH084681-02
To each well of a 1,536w plate, 2ul of BAZ2B protein (final 50nM) and 1ul biotinylated histone peptide acetylated at Lys14 [b-H3(5-23)K14Ac] (final 50nM) were added in 1x PBS buffer, pH 7.4, containing 0.01% Tween-20, using a nanoliter dispenser. Formation of a protein-peptide complex proceeded at room temperature for 30 min. A Kalypsys pin-tool was employed to transfer 23 nL of library compound solution in DMSO to each well. Following a 30 min incubation of the protein-peptide complex with compounds at room temperature, a mixture of 40 ug/mL each streptavidin-coated donor and nickel chelate acceptor AlphaScreen beads (final 10 ug/mL) were added in a 1ul dispense for a final volume of 4ul. A brief centrifugation followed (1000rpm, 1 min) and were then incubated protected from the light for 20 min at room temperature. Plates were read on an EnVision multilabel plate reader using the 1,536 plate HTS AlphaScreen aperture (excitation time 80 ms, measurement time 240 ms).
Further: nearly all actives have a fitted effect of over 60% in size.
On the % scale 0 is the no-effect control and ±100 the full control effect; potency means the concentration at half of the fitted maximal effect.

Sequence of Bromodomain adjacent to zinc finger domain protein 2B (Homo sapiens) (Q9UIF8 whole entry, looked up, the tested form may be a part): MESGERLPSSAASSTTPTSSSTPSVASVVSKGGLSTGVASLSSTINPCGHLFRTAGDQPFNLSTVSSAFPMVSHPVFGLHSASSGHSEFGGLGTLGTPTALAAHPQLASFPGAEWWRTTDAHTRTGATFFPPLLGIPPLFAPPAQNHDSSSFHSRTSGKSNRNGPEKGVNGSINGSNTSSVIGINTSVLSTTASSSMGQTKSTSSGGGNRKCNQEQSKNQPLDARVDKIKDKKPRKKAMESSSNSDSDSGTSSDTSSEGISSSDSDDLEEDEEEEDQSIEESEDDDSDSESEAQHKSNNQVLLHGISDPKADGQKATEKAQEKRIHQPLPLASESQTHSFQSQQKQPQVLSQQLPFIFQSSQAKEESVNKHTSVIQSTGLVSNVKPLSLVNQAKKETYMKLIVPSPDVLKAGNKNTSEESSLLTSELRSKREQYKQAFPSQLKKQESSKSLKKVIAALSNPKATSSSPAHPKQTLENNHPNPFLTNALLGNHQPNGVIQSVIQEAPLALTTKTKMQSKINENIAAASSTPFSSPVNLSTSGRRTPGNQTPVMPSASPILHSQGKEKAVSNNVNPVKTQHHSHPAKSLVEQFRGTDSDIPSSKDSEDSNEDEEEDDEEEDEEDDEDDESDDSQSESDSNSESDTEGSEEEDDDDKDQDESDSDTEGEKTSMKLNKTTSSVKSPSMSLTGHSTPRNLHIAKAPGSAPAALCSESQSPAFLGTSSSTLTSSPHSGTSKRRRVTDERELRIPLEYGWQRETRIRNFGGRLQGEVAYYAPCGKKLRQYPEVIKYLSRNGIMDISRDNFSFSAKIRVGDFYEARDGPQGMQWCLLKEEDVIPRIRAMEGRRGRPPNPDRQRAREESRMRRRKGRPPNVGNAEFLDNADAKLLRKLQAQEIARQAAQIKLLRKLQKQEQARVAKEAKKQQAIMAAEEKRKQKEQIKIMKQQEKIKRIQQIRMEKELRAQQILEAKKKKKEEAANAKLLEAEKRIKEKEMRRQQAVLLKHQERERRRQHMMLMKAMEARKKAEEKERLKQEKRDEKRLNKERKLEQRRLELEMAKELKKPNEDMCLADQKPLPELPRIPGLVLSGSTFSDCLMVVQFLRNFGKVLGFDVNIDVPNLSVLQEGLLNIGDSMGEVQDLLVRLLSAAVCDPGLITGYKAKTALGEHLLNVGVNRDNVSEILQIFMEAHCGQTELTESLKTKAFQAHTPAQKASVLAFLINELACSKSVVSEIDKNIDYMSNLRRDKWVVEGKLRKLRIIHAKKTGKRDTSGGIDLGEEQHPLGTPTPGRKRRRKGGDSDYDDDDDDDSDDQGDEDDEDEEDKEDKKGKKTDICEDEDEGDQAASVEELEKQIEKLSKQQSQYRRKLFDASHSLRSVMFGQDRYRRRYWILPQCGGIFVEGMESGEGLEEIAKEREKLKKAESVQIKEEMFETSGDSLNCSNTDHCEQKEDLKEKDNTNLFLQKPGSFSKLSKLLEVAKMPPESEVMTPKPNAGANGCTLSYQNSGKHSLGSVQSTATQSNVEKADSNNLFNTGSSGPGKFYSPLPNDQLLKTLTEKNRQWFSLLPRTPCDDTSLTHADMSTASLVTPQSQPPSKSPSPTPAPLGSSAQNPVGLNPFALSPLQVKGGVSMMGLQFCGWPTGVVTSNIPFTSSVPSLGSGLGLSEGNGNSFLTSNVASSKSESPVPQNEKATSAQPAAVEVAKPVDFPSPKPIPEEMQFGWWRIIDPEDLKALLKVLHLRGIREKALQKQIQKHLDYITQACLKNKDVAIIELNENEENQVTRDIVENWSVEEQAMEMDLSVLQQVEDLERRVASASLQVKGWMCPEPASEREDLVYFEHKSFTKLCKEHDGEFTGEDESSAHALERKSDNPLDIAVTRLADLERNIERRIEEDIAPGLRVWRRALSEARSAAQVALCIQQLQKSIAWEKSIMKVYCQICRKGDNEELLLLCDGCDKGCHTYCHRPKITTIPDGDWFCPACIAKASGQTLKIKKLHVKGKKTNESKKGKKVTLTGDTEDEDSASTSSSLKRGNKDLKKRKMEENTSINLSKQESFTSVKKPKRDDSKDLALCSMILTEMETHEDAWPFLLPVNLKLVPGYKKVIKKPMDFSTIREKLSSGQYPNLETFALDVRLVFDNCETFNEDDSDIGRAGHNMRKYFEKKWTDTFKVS

Row | Structure (SMILES) | activity change, negative = inhibition | Potency
1 | COc1ccc(C(=O)COC(=O)c2ccc([N+](=O)[O-])s2)cc1OC | 1.73% | –
2 | CCN1CCN(C2CCCCC2NS(=O)(=O)c2ccc(Cl)cc2)CC1 (stereo not drawn) | -4.4% [at 57.1 µM] | –
3 | Cc1cccn2c(=O)c(C(=O)NC(C)c3ccccc3)cnc12 (stereo not drawn) | -1.1% | –
4 | O=C(CNCCC1=CCCCC1)Nc1ccccc1N1CCCCCC1 | – | 56.2 µM (active)
5 | COc1cc(CN(C(=O)c2ccccc2Br)c2ccccn2)cc(OC)c1OC | -18.4% | –
6 | COc1cccc(C(=O)Nc2ccc3nc4n(c(=O)c3c2)CCCCC4)c1 | -12.9% | –
7 | CCn1cc2nc(SCc3cccc(F)c3)n(CCc3ccccc3)c(=O)c2n1 | 2.73% | –
8 | CN(C)CCCn1c(-c2ccc(Cl)cc2)csc1=Nc1ccccc1 | – | 12.6 µM (active)
9 | CCOc1ccc(NC(=O)C2CCN(S(=O)(=O)c3cc(-c4noc(C)n4)ccc3C)CC2)cc1 | 4.51% | –
10 | N[C@@H](Cc1ccccc1)C(=O)N1CCOCC1 | -4.8% | –
11 | CCOC(=O)c1ccc(NC(=O)c2c(NCc3cccc(OC)c3)sc3c2CCC3)cc1 | 3.03% | –
12 | COc1ccc(OCc2ccc(-c3nc(C#N)c(N4CCN(c5ccccc5)CC4)o3)o2)cc1 | -28.8% | –
13 | Cc1ccc(C)n1C(Cc1ccccc1)C(=O)O (stereo not drawn) | – | 39.8 µM (active)
14 | CSC1=N/C(=C\C=C\c2cccs2)C(=O)S1 | – | 11.2 µM (active)
15 | CNC(=O)C(=O)N/N=C/c1ccccn1 | – | 39.8 µM (active)
16 | Cc1ccccc1NC(=O)CN1C(=O)N/C(=C\c2cccn2-c2cccc(C(=O)O)c2)C1=O | – | 20 µM (active)
17 | O=C(NCCCO)C(=O)Nc1c2c(nn1-c1ccccc1)CSC2 | 7.43% | –
18 | O=C(CC1N=C2c3ccccc3N=C(SCc3ccccc3Cl)N2C1=O)NCc1ccco1 (stereo not drawn) | – | 50.1 µM (active)
19 | O=C(CN1C(=O)C2C3C=CC(C3)C2C1=O)NCCc1ccccc1Cl (stereo not drawn) | 4.62% | –
20 | COc1cccc(/C=C2\SC(=N)N(c3ccc(F)cc3)C2=O)c1 | -26.3% | –
21 | C=CCNC(=O)c1csc(-c2ccccc2)n1 | -24.1% | –
22 | COc1ccc(Cc2nnc(N/N=C/c3ccccc3O)[nH]c2=O)cc1OC | – | 6.31 µM (active)
23 | CCOC(=O)c1c(S(=O)(=O)N2CCCC(C(=O)NCc3ccc(F)cc3)C2)c(C)n(CC)c1C (stereo not drawn) | -11.7% | –
24 | CCC(=O)N1CCc2cc(CNC(=O)Nc3ccccc3Cl)ccc21 | -7.45% | –

Row | Structure (SMILES) | activity change, negative = inhibition | Potency
25 | N#Cc1nc(COc2ccc(-c3ccccc3)cc2)oc1NCc1cccnc1 | – | 11.2 µM (active)
26 | CCN(CC)CCOc1ccc2c(c1)C(=NNC(=O)c1ccccn1)c1cc(OCCN(CC)CC)ccc1-2 | – | 20 µM (active)
27 | Cc1nn(CC(=O)NCCc2ccccc2)c(=O)c2c1sc1ccccc12 | -18.3% | –
28 | CCOc1ccc(N(C)Cc2cc(=O)oc3ccc(OC)cc23)cc1 | – | 22.4 µM (active)
29 | COc1ccc(CNc2nc(-c3ccc(Cl)cc3)nn2C(=O)c2ccccc2)cc1 | 8.67% | –
30 | CCCCS(=O)(=O)c1oc(-c2cccs2)nc1S(=O)(=O)c1ccccc1 | -1.72% | –
31 | CCOc1ccc(-c2cc3nc(C4CCN(C(=O)OC(C)(C)C)CC4)c(C(=O)Nc4cccc(CC)c4)cn3n2)cc1 | 0.892% | –
32 | COc1ccc2c3c(c(=O)oc2c1OCC(=O)C(C)(C)C)CCCC3 | – | 79.4 µM (active)
33 | O=[N+]([O-])c1ccc(Oc2ccc(F)cc2Br)c2ccncc12 | – | 31.6 µM (active)
34 | Cc1cccc(OCC(=O)N(Cc2ccc(C(C)C)cc2)Cc2ccco2)c1C | 42% | –
35 | Cc1ccc(CCNC(=O)C2CCN(c3nnc(-n4cccc4CNc4ccc(C)cc4)s3)CC2)cc1 | -8.92% | –
36 | O=C(CN1CCN(S(=O)(=O)c2ccc(F)cc2)CC1)Nc1ccccc1F | 3.45% | –
37 | O=C(CSc1oc(-c2ccco2)nc1S(=O)(=O)c1ccc(Cl)cc1)c1ccccc1 | 15.2% | –
38 | CCOc1ccc(OCC)c(NC(=O)c2c(C)nn(-c3ccccc3)c2-n2cccc2)c1 | -14.5% | –
39 | Cc1ccccc1C(=O)NCc1nc(-c2ccc(Cl)cc2)no1 | 2.6% | –
40 | CN1C(=O)c2[nH]nc(-c3ccc(F)cc3)c2C1c1ccccn1 (stereo not drawn) | 5.35% | –
41 | N/C(=N\OC(=O)c1ccc([N+](=O)[O-])cc1)c1ccccn1 | -10.2% | –
42 | Cc1cc2n(n1)C(c1cc(C(C)(C)C)c(O)cc1O)Nc1ccccc1-2 (stereo not drawn) | -14.5% | –
43 | COc1ccc(OC)c(NC(=O)CCN2CCC(C)CC2)c1 | 3.12% | –
44 | COc1ccc(NS(=O)(=O)c2cc(NC(=O)/C=C/c3cc(OC)c(OC)c(OC)c3)ccc2N2CCCCC2)cc1 | -4.66% | –
45 | COc1cc(C(=O)N(Cc2ccc(N(C)C)cc2)C2CCS(=O)(=O)C2)cc(OC)c1OC (stereo not drawn) | -22.1% | –
46 | Cc1ccc(Cl)cc1NC(=O)CSc1nc2ccccc2nc1Cc1ccccc1 | 3.46% | –
47 | FC(F)(F)c1nc2ccccc2nc1N/N=C/c1ccc(Cl)cc1 | -34.1% | –
48 | COc1ccc(NC(=O)CSc2nccn2C2CCCC2)cc1OC | -26.7% | –
